# Data reported in PubChem BioAssay (Tox21).
# Results filed as inconclusive are left out. Activity calls are given as the source filed them. Calls follow the shape of the dose curve; as a rule, active = well fitted inhibition curve with a large enough effect in the repeat runs; inconclusive = weak or mixed curves; inactive = no such curve, though single readings can be large or run the other way.
# Biological target: Cytochrome P450 3A4 (Homo sapiens) (UniProt P08684)
# Assay: Cytochrome P450 Family 3 Subfamily A Member 4 (CYP3A4) small molecule antagonists: luciferase reporter qHTS assay (AID 1671201); also: nearly all actives have a fitted effect of over 50% in size
# Conditions: P450-Glo CYP3A4 enzyme, luciferin luminescence, 1 h; series mostly up to 115 µM; activity change, negative = inhibition: at the top concentration
# Description: National Center for Advancing Translational Sciences [NCATS]
# U.S. Environmental Protection Agency [EPA]
# National Institutes of Environmental Health Sciences [NIEHS]
# National Toxicology Program [NTP]
# U.S. Food and Drug Administration [FDA]
# Cytochrome P450 (CYP) enzymes are membrane-bound hemeproteins that play a key role in metabolism of drugs and xenobiotics. Evaluation of the effect of chemicals on CYP isozymes is useful to minimize the adverse drug reactions and toxicities in drug development process. Tox21 chemicals were tested for their effect on CYP enzyme activities by using P450-Glo (TM) screening systems (Promega Corporation, Madison, WI). These systems provide a luminescent method containing proluciferin substrates and are converted to luciferin products by CYP isozymes. The luciferin products formed are detected with a luciferin detection reagent, and the amount of light produced is proportional to CYP activity. P450-Glo (TM) CYP3A4 screening system (Catalog. No. V9910) was used to detect the compounds that interfere in CYP3A4 activity. The positive control compound used for CYP3A4 assay is ketoconazole (Sigma-Aldrich, St. Louis, MO).
# Tox21 Assay Protocol Summary:
# Two ul of enzyme-substrate mix was dispensed into medium binding white/solid 1536-well plates (Greiner Bio-One North America Inc., Monroe, NC) using a BioRaptr Flying Reagent Dispenser (FRD, Beckman Coulter, Brea, CA). Compounds dissolved in DMSO and positive control (ketoconazole) were transferred to the assay plates at 23 nl using a Pintool station (Wako, San Diego, CA). The assay plates were incubated at room temperature for 10 min. Then 2 ul of NADPH regeneration solution was added to each well of the assay plates using an FRD and incubated at room temperature for 1 h. The reaction was stopped by adding 4 ul of detection reagent using an FRD and after 20 min incubation at room temperature the luminescence signal was measured using a ViewLux plate reader (Perkin Elmer, Shelton, CT). Data were expressed as relative luminescence units.
# % is scaled to controls: 0 for no effect and ±100 for the full control effect; potency is read from the fitted curve at half-maximal effect.
# Sequence of Cytochrome P450 3A4 (Homo sapiens) (P08684 whole entry, looked up): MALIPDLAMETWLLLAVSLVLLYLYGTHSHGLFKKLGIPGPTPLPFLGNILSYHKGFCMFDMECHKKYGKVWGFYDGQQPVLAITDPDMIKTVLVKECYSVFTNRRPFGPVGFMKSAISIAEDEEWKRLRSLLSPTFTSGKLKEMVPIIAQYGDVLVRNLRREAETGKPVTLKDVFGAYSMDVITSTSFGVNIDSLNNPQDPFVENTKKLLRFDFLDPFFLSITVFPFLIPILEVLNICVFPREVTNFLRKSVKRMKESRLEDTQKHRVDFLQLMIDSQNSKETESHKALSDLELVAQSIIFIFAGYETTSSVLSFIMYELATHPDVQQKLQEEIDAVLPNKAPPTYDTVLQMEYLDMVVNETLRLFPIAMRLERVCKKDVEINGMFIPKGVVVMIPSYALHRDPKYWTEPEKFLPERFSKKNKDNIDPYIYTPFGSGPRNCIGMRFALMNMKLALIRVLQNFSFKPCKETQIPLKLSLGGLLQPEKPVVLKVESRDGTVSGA
Structure (SMILES),"activity change, negative = inhibition",Potency
C=C(C)C(=O)OCCOC1CC2CC1C1C=CCC21 (stereo not given),-24.7% (inactive),–
Nc1nc(Cl)cc(Cl)n1,-5.5% (inactive),–
CCCCOCCCC,0.619% (inactive),–
CC(=O)OC/C=C(/C)CCC=C(C)C,2.14% (inactive),–
CC(C)OC(=O)C(C(=O)OC(C)C)=C1SC=CS1,16% [at 52.9 µM] (inactive),–
N[C@H]1C(O)O[C@H](CO)[C@@H](O)[C@@H]1O (stereo not given in full),1.88% [at 52.9 µM] (inactive),–
Cc1ccc(NC(N)=O)cc1,0.302% (inactive),–
CCCCS,6.73% (inactive),–
CC(C)(O)c1ccc(C(C)(C)O)cc1,-1.09% (inactive),–
CN(C)CCc1c[nH]c2ccc(CS(=O)(=O)N3CCCC3)cc12,10% [at 52.9 µM] (inactive),–
CCO[Si](CC(C)C)(OCC)OCC,–,31.7 µM (active)
CCN1CCN(C(=O)N[C@@H](C(=O)N[C@@H]2C(=O)N3C(C(=O)O)=C(CSc4nnnn4C)CS[C@H]23)c2ccc(O)cc2)C(=O)C1=O,0.43% [at 52.9 µM] (inactive),–
Cc1cc(O)c(Cl)cc1C,-3.77% (inactive),–
CC(C)(C)c1ccc(C(=O)CCCCl)cc1,55.2% [at 52.9 µM] (inactive),–
CCCCc1ccc(Cl)cc1,0.103% (inactive),–
CC(C)=CCC/C(C)=C\C#N,-1.06% (inactive),–
O=P(O)(O)C(O)(Cc1cccnc1)P(=O)(O)O,4.84% [at 52.9 µM] (inactive),–
C=CCCCCCCCCOC(C)=O,-1.13% (inactive),–
O=S(=O)(O)c1ccc(Cl)cc1,30.7% (inactive),–
COc1cc(S(N)(=O)=O)cc(C(=O)O)c1OC,-1.13% [at 52.9 µM] (inactive),–

Structure (SMILES),"activity change, negative = inhibition",Potency
COc1cnc(NS(=O)(=O)c2ccc(N)cc2)nc1,4.86% [at 52.9 µM] (inactive),–
O=C1c2ccccc2C(=O)N1CO,-3.5% (inactive),–
CCOC(=O)COc1ccc2c(C)c(CCN(CC)CC)c(=O)oc2c1Cl,44.5% [at 52.9 µM] (inactive),–
CCN(CC)CC(=O)Oc1ccc(NC(C)=O)cc1,10.2% [at 52.9 µM] (inactive),–
CCCCCC(CC)OC(=O)CCCOc1ccc(Cl)cc1Cl (stereo not given),-18% (inactive),–
CC/C=C\CCCCCCCCCCOC(C)=O,13.2% (inactive),–
CCCCCCCC(=O)N(C)C,11.9% (inactive),–
CC[N+](C)(CC)CC,8.59% (inactive),–
CN(C)CCc1c[nH]c2ccc(C[C@H]3COC(=O)N3)cc12,1.3% [at 52.9 µM] (inactive),–
C[n+]1ccccc1/C=N/O,6.23% [at 52.9 µM] (inactive),–
CC(=O)SC[C@@H](C)C(=O)N1CCC[C@H]1C(=O)N[C@@H](Cc1ccccc1)C(=O)O,-3% [at 52.9 µM] (inactive),–
NC[C@H]1O[C@H](O[C@H]2[C@H](O)[C@@H](O[C@H]3O[C@H](CO)[C@@H](O)[C@H](N)[C@H]3O)[C@H](N)C[C@@H]2N)[C@H](N)[C@@H](O)[C@@H]1O,6.04% [at 23.6 µM] (inactive),–
O=C(O)Cc1ccccc1Oc1ccc(Cl)cc1Cl,169% [at 52.9 µM] (inactive),–
CC(O)C(CO)C(C)O (stereo not given),2.39% (inactive),–
CC(C)(C)C(=O)CCc1ccc(Cl)cc1,21.5% (inactive),–
Cc1cc(C)c(C)c(C)c1,1.69% (inactive),–
CC(C)(C)C(=O)CC(=O)C(C)(C)C,-19% (inactive),–
CC(C)C(C)C,7% (inactive),–
Clc1cc(Cl)c(Cl)c(Cl)c1Cl,5.16% (inactive),–
CC(=O)SCC(CC(=O)c1ccc(C)cc1)C(=O)O (stereo not given),26.8% [at 52.9 µM] (inactive),–
